In the library only some 2.4% were active in any assay of this set; here they are far more common.
MITF act = increases MITF-driven TRPM1 promoter luciferase signal. SK-MEL-5 TRPM1-promoter luciferase, 24 h; % of positive control, neutral wells = 0. activation, % at 12.5 µM. 300,000 compounds, 0.75% hits;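 active means mean activation of at least 80% with every replicate also reaching 80%; inconclusive means mean reaches 80% but some replicate falls short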;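 further: 0% = neutral control wells and 100% = parthenolide positive control wells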
miR122 inh = inhibitors of miR-122 in Huh7 cells; Huh7 miR-122 Renilla luciferase sensor, 48 h; neutral wells = 0, positive control = 100; activation (reporter increase), % at 12.5 µM; 340,000 compounds, 0.3% hits;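 active means mean replicate activation score at least 90 and every replicate individually at or above 90; inconclusive means only one of the two criteria met; inactive means neither criterion met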;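 further: higher luciferase means less miR-122 activity so hits act as miR-122 inhibitors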
Wnt act = Wnt/beta-catenin pathway activation. Wnt/beta-catenin reporter cell assay, activator, plate reader. activation, % at 9.35 µM. 300,000 compounds, 1.2% hits. AID 743398; in the data active means activation above about 30%, passing the limit was not always enough; inconclusive means no clear call, values can overlap the other calls;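 further: 0% = neutral control wells and 100% = positive control wells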
NSD2 inh = inhibitors of human histone methyltransferase NSD2; O96028; NSD2 peptide methylation, AlphaScreen, 120 min; inhibition, % at 12.5 µM; 310,000 compounds, 0.54% hits; AID 743445
DYRK1A inh = Dyrk1A (rat) kinase inhibition. Q63470. ADP-Glo luminescence, NFATc1 peptide. inhibition, % at 12.5 µM. 310,000 compounds, 0.43% hits;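 further: plate controls were vehicle with enzyme for no effect and no enzyme for full effect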
INS-1E GSIS act = GLuc luminescence reporter in INS-1E cells, primary screen for activators of glucose-dependent secretion of insulin | 370,000 compounds, 0.61% hits | activation, % at 16.6 µM | INS-1E GLuc reporter insulin secretion, 2-3 h;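 active means lowest replicate activation of at least 40%, so every replicate reaches that level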;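 further: 0% = median of neutral control wells and 100% = median of IBMX positive control wells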
Numbers without * were called inactive; ? = inconclusive; . = no result given; [ ] = another dose, or the depositor's remark. Unless noted, no stated cut-off is given here; in the data, active means inhibition above about 50%; inactive means the rest.

SMILES | MITF act | miR122 inh | Wnt act | NSD2 inh | DYRK1A inh | INS-1E GSIS act
CCNc1nc(N)nc(Oc2ccc(C(=O)OC)cc2)n1 | 87* | 6 | 18 | 0 | -1 | .
CCOC(=O)Nc1ccc(Oc2ccccc2)cc1 | 90* | -6 | 55* | -4 | 2 | .
CCC(=O)OCCNc1cc(Sc2nc3ccccc3s2)c2nonc2c1[N+](=O)[O-] | -58 | 6 | -1 | -2 | 5 | 18
CCOc1ccc(NC(=O)CSc2nccn2Cc2ccco2)cc1 | 49 | 8 | 10 | 3 | 1 | .
CCS(=O)(=O)C1=NN2C(=N)/C(=C\c3ccc(SCc4ccco4)o3)C(=O)N=C2S1 | 14 | . | -4 | 95* | 6 | 4
COc1ccc(-c2ccc(=O)n(CC(=O)Nc3cccc(O)c3)n2)cc1OC | 0 | . | . | 7 | 3 | 117*
Cc1ccc(C(=O)CSc2nc(C(C)C)nc3ccccc23)cc1 | -6 | . | 36* | -3 | 4 | 0
COc1ccccc1NC1=C(N2CCCCC2)C(=O)c2ccccc2C1=O | -17 | . | . | 93* | 18 | .
Cc1cc[n+](C2=C([O-])c3ccccc3C(=O)/C2=N\S(=O)(=O)c2cccs2)cc1C | -18 | 3 | 0 | 12 | 1 | -8
COc1ccc(-c2ccc(-c3noc(C(C)C)n3)c(OC)n2)cc1 | 64 | -2 | . | -3 | 8 | .
CCCCOc1ccc(CSc2n[nH]c(C)n2)cc1 | 93* | 1 | . | 0 | 1 | .
O=[N+]([O-])c1ccccc1S(=O)(=O)Nc1ccc(-c2ccc(N3CCOCC3)nn2)cc1 | 16 | -7 | -3 | 0 | 6 | 71*
COc1ccc(OCc2cc(C(=O)N3C[C@H]4CC[C@H]3C4)no2)c(Cl)c1 | 84* | 8 | 14 | -4 | 0 | -10
CCCNC(=O)Nc1ccc2c(c1)C(=O)N(C)[C@H]1CC[C@@H](CC(=O)NCCCN(C)C)O[C@H]1CO2 | . | 2[16.7 µM] | . | . | . | 17
O=c1c(=NNc2ccccc2Cl)c(=O)c2ccccc12 | -29 | 3 | -6 | 1 | 4 | -1
C[C@H](CO)N1C[C@H](C)[C@H](CN(C)Cc2ccc3c(c2)OCO3)OCCCC[C@H](C)Oc2ccc(NS(=O)(=O)c3ccc(Cl)cc3)cc2C1=O | . | -3[16.7 µM] | . | . | . | -21
CC(=O)c1ccc(NC(=O)Nc2ccncc2)cc1 | 46 | -6 | 6 | 3 | -1 | -3
CCCn1cnc2cc(NC(=O)c3cccs3)ccc21 | 94* | 4 | 32* | -2 | -5 | -9
Cc1cc2nc(-c3ccccc3O)[nH]c2cc1C | 52 | 5 | 2 | 1 | -5 | 40*
CC(C)c1ccc(NC2CCCN(C(=O)c3cccnc3)C2)cc1 (stereo not drawn) | -4 | 5 | -2 | 6 | 0 | 76*
COc1ccc(-c2cc3nc4n(c(=O)c3s2)CCCCC4)cc1 | . | . | 37* | -1 | -2 | -13
CC(C)(C)[S@](=O)N1Cc2cc(C(=O)NCCc3ccncc3)nc(-c3cccc(-c4ccccc4)c3)c2[C@@H]1CCO | . | . | . | . | . | -26
C/C(=N/NC(=O)c1ccncc1)c1ccc(NC(=O)c2ccccc2)cc1 | 21 | . | 3 | 0 | 6 | .
O=C(Nc1cnc2ccccc2c1)N1CCOCC1 | 27 | -11 | . | -5 | 2 | .
C[C@H](CO)N1C[C@H](C)[C@@H](CN(C)C(=O)Nc2cccc3ccccc23)Oc2ccc(NC(=O)c3ccncc3)cc2C1=O | . | -5[16.7 µM] | . | . | . | 4
SMILES | MITF act | miR122 inh | Wnt act | NSD2 inh | DYRK1A inh | INS-1E GSIS act
Nc1ccc(C(=O)OCCc2ccccc2)cc1 | 101* | -3 | 60* | . | 11 | 2
CCCC(=O)Nc1ccc2c(c1)OC[C@H](C)N(Cc1ccccc1)C[C@H](C)[C@@H](OC)CN(C)C2=O | . | . | . | . | . | -4
c1cncc(-c2nc(-c3ccc4c(c3)OCO4)cs2)c1 | 85* | 8 | 32* | -11 | -4 | .
Cc1nc(-c2ccc(NC(=O)c3ccccc3Br)cc2)cs1 | ? | . | 65* | 1 | 0 | -4
CN(C(=O)c1ccco1)c1nnc(-c2ccc(F)cc2)s1 | 100* | . | 7 | 2 | -2 | 27
COc1cc(C)ccc1OCc1cc(C(=O)N2CCC(c3ccc(F)cc3)C2)no1 (stereo not drawn) | 82* | 1 | 41* | 0 | 0 | -2
CCc1nnc(NC(=O)CSc2nnc3nc(C)cc(C)n23)s1 | -2 | . | -1 | 2 | 0 | 43*
CCC/C=N/Nc1nc2ccccc2s1 | 80 | . | 75* | -4 | 0 | 0
C[C@H]1CN([C@@H](C)CO)C(=O)c2cc(NC(=O)CCCN(C)C)ccc2O[C@@H]1CN(C)S(C)(=O)=O | . | 9[16.7 µM] | . | . | . | 23
COc1ccc(-c2ccc(SCC(=O)c3ccc(F)cc3)nn2)cc1OC | -1 | . | 0 | -5 | -3 | 26
Brc1csc(/C=N/Nc2nc3ccccc3s2)c1 | 84* | . | . | 4 | -6 | -7
CCN(CC)c1ccc(NC(=O)c2ccc(Br)o2)cc1 | 97* | -2 | 70* | 19 | 1 | -6
OCC1OC(n2cnc3c(NCc4ccccc4O)ncnc32)C(O)C1O (stereo not drawn) | -58 | 572* | -11 | 2 | -2 | -20
O=C(O)CCN1c2ccccc2Sc2ccccc21 | 6 | . | 0 | 2 | 8 | 69*
C[C@H](CO)N1C[C@H](C)[C@@H](CN(C)Cc2ccc3c(c2)OCO3)OCCCC[C@H](C)Oc2ccc(NC(=O)NC3CCCCC3)cc2C1=O | . | 19[16.7 µM] | . | . | . | -7
CCCN(C)C[C@H]1OCc2cnnn2CCCC(=O)N([C@@H](C)CO)C[C@H]1C | . | 0[16.7 µM] | . | . | . | -6
Cc1ccc2cc(CCNC(=O)c3ccco3)c(=O)[nH]c2c1C | 104* | -7 | ? | . | 16 | 5
O=C(Nc1ccc(OCC(=O)N2CCOCC2)cc1)Nc1cccc(Cl)c1 | 1 | . | 0 | -1 | 10 | -10
O=C(Nc1nc2c(F)cccc2s1)c1cccs1 | . | . | . | -15 | . | .
O=C(CSc1nnc(-c2ccc(Cl)cc2)o1)N1CCOCC1 | 97* | -8 | 10 | -3 | -4 | -13
CCOC(=O)CSc1nnc(NC(=O)CN2CCCCC2)s1 | -5 | . | 4 | -1 | 4 | -16
COCCCNC(=O)CS(=O)(=O)Cc1nc(-c2cccc(OC)c2)oc1C | . | -8 | . | 0 | 0 | .
CCOc1cc(S(=O)(=O)NC2CCCCC2)ccc1F | 4 | 37 | -4 | -1 | 3 | .
CO[C@H]1CN(C)C(=O)c2ccc(NS(C)(=O)=O)cc2OC[C@@H](C)N(C(=O)C2CCCCC2)C[C@@H]1C | . | . | . | . | . | -1
COCCn1c(C)cc(C(=O)COC(=O)c2ccc(Br)o2)c1C | 57 | . | 4 | 1 | -1 | .
